Test results taken from article PMC5540273 (PLoS ONE, 2017).

What follows are compounds tested on ABL2. Details: concentration: 1 μM, replicates: in singlicate; n = 1.
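Note: KINOMEscan kinase panel screen.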

First: COc1cc(Nc2nccc(N3CCC(NC(=O)C4COc5ccccc5O4)C3)n2)cc(OC)c1OC (stereo not shown) [GSK1379761]
Second: COc1cc(Nc2nccc(N3CCC(NC(=O)C(C)c4ccc(Cl)cc4)C3)n2)cc(OC)c1OC (stereo not shown) [GSK1379757]
The “%Inh” value of the first is lower: 3% for the first, 7% for the second.

First: Cc1c(Cn2c(C)nn3c(=O)cc(N4CCO[C@H](C)C4)nc23)cccc1C(F)(F)F [GSK2373690]
Second: O=c1cc(N2CCOCC2)nc2n(Cc3ccc(F)c(Cl)c3)ccn12 [GSK2297099]
The “%Inh” value of the first is higher: 24% for the first, 0% for the second.

`COc1cc2ncn(-c3cc(OCc4ccncc4Br)c(C(N)=O)s3)c2cc1OC` [GW854278] and `COc1cc2ncn(-c3cc(OCCCc4ccccc4)c(C(N)=O)s3)c2cc1OC` [GSK205189] are the same in “%Inh” value: 5% for the first, 5% for the second.

`CCc1ccc(-c2ccc3c(c2)-c2nn(C)cc2S(=O)(=O)N3C)cc1` and `CCS(=O)c1ccc(-c2coc3ccc(-c4nnc(C)o4)cc23)cc1` (stereo not shown) are the same in “%Inh” value: 0% for the first, 0% for the second.

First: C[C@@H]1CC[C@H](C(=O)NC2CCCCC2)CN1c1cc(-c2ccc3c(N)n[nH]c3c2)nc(N)n1 [GSK2291363]
Second: COc1ccc(-c2cc3c(C)nc(N)nc3n([C@H]3CC[C@H](OCCO)CC3)c2=O)cn1
The “%Inh” value of the first is higher: 20% for the first, 0% for the second.

First: CCC(=O)c1c(-c2ccccc2)c2cc(Cl)ccc2c(=O)n1Cc1cc(S(C)(=O)=O)n(CCC(C)(C)O)n1
Second: CCC(=O)c1c(-c2ccccc2)c2cc(Cl)ccc2c(=O)n1Cc1cc(S(C)(=O)=O)n(CC(F)F)n1
The “%Inh” value of the first is higher: 9% for the first, 0% for the second.

Compared with `Cl.c1ccc(Cn2cnc3cc(Nc4ncnc5ccccc45)ccc32)cc1` [GW272142], `COC(=O)c1c(-c2ccccc2)c2cc(C)ccc2c(=O)n1Cc1ccccc1` is lower in “%Inh” value: 9% for the first, 6% for the second.

Compared with `FC(F)(F)c1ccc(-c2ncn(CCCN3CCOCC3)c2-c2ccncc2)cc1` [SB-217780], `Nc1nccc2scc(-c3ccc4c(c3)CCN4C(=O)Cc3ccccc3)c12` [GSK2576924] is lower in “%Inh” value: 8% for the first, 1% for the second.

Compared with `O=C1NC(=O)C(c2ccccc2)=C1Nc1cccc(O)c1` [SB-390534], `COc1cccc(C2=C(Nc3cccc(C(=O)O)c3)C(=O)NC2=O)c1` [SB-390770] is higher in “%Inh” value: 1% for the first, 6% for the second.

Compared with `COc1cc2nccc(Nc3cccc(Oc4ccccc4)c3)c2cc1OC.Cl` [GW284543], `COc1cc(Nc2ccnc3ccc(C(F)(F)F)cc23)cc(OC)c1OC` [GW577382] is higher in “%Inh” value: 15% for the first, 28% for the second.

Compared with `CN1C(=O)C(Nc2cc(Cl)c(O)c(Cl)c2)=C(c2ccc(Cl)cc2)C1=O` [SB-404321], `CCC(=O)c1c(-c2ccccc2)c2cc(Cl)ccc2c(=O)n1Cc1cc(C(=O)NC2CC2)n(C)n1` is higher in “%Inh” value: 0% for the first, 9% for the second.

Compared with `COc1ccc(-c2coc3ccc(-c4nnc(SCc5cccc(C#N)c5)o4)cc23)cc1`, `Fc1cccc(CSc2nnc(-c3ccc4c(c3)CCO4)o2)c1` is higher in “%Inh” value: 0% for the first, 22% for the second.

Going from `Nc1n[nH]c2nnc(-c3ccccc3)c(-c3ccccc3)c12` [GW554060] to `Cc1cc(Nc2nc(-c3cccc(C)n3)nc3ccccc23)ccn1` [GW872411], the “%Inh” value falls from 9% to 0%.

Compared with `Nc1ncnc2c1ncn2-c1ccc(Cl)cc1` [AH2635], `COc1cccc(-n2cnc3c(N)ncnc32)c1` [SKF-97416] is higher in “%Inh” value: 0% for the first, 8% for the second.

`CCS(=O)(=O)c1ccc(OC)c(Nc2ncc(-c3ccc(F)cc3)o2)c1.Cl` [GW591947] and `Cc1ccc(Oc2ccc(Nc3ncnc4cc[nH]c34)cc2C)cn1` are the same in “%Inh” value: 0% for the first, 0% for the second.

Going from `O=C(NCc1cccs1)c1cc(C(=O)c2c(Cl)cccc2Cl)c[nH]1` [GW823670] to `CCC(=O)c1c(-c2ccccc2)c2cc(Cl)ccc2c(=O)n1Cc1ccc(C(=O)O)cc1`, the “%Inh” value rises from 0% to 15%.

Compared with `Cc1nc(N(C)[C@H]2CN(C(=O)CC#N)CC[C@H]2C)c2cc[nH]c2n1`, `CCCNC(=O)Nc1ccc(Oc2ncnc3ccn(C)c23)cc1` is higher in “%Inh” value: 1% for the first, 4% for the second.

First: COc1cccc(C2=C(N(C)c3ccccc3)C(=O)NC2=O)c1 [SB-334865]
Second: CC(C)(C)c1ccc(C(=O)Nc2cn3cc(-c4ccccc4)ccc3n2)cc1
The “%Inh” value of the first is lower: 14% for the first, 21% for the second.

For `Cc1nnc(-c2ccc3ncn(-c4ccc(S(C)=O)cc4)c3c2)o1` (stereo not shown), the “%Inh” value was 6%.
